In the library only some 13% were active in any assay of this set; here they are far more common.
HCV inhibitor = HCV inhibition; Huh7.5.1 HCVcc-Cre infection, luciferase reporter, 44 h; Potency, µM (top dose mostly 41.8 µM), for the others: top-dose activity change, negative = inhibition, actives largely listed as inhibitors; 340,000 tested, 3.4% active; AID 651820; also: potency is read from the fitted curve at half-maximal effect
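Cells (1,000/well) were plated 4 h before compound, then infected with HCVcc-Cre virus (~0.5 moi). After 44 h further culture, infection was read as luciferase luminescence following a 15 min substrate incubation at room temperature.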
Pf growth 48h = P. falciparum growth inhibition at 48 hours (one generation); P. falciparum luciferase growth in erythrocytes, 48 h; Potency, µM (highest dose often 28.7 µM), without a hit: at the top dose activity change, negative = inhibition, hits mostly inhibitors; 310,000 tested, 5.9% active; AID 504832; also: potency is read from the fitted curve at half-maximal effect
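Luminescence readout; reporter = integrated firefly luciferase in P. falciparum. RBC culture at 2% hematocrit, 0.1% parasitemia final, 37 C/5% CO2; decreased signal taken as growth inhibition.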
HCMV inh = blocks human cytomegalovirus replication. HFF cells, HCMV-luciferase reporter, 72 h; stronger effect = lower value. activity change, negative = inhibition, % at 57.5 µM. 410,000 tested, 4.5% active. AID 1259415; in the data active = activity change below about -60%; inconclusive = no clear call, values can overlap the other calls; inactive = above about -39%
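Steps: HFFs plated, 16 h 37C; compounds added; HCMV-luciferase added to MOI 1 PFU/cell; 72 h 37C; OneGlo reagent, 5 min room temperature; luminescence read, normalized to controls.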
Pf growth 96h = P. falciparum growth inhibition at 96 hour, primary screen for plastid delayed-death inhibitors | 320,000 tested, 6.9% active | P. falciparum luciferase reporter growth, 96 h | Potency, µM (series often up to 28.7 µM), for inactives: at the top dose activity change, negative = inhibition, hits mostly inhibitors; also: potency is read from the fitted curve at half-maximal effect
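Parasite growth measured via integrated firefly luciferase reporter in P. falciparum. Infected erythrocytes at 2% hematocrit, 0.05% parasitemia final were treated 96 hours at 37 C under 5% CO2, and luminescence was read.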
An asterisk follows results filed as active; i = inactive; ? = inconclusive; . = not tested or not shown; [ ] = dose if it differs, or a comment. Unless noted, calls follow the shape of the dose curve; as a rule, active = well fitted inhibition curve with a large enough effect; inconclusive = small, poorly fitted or top-dose-only effect, or another doubt; inactive = no such curve, though single readings can be large or run the other way. % is scaled to controls: 0 for no effect and ±100 for the full control effect.

SMILES | HCV inhibitor | Pf growth 48h | HCMV inh | Pf growth 96h
Cc1ccccc1CC(=O)OCC(=O)Nc1ccc(C)c(S(=O)(=O)N2CCCCC2)c1 | ? | 10µM* | 34 | ?
COc1ccccc1CNC(=O)CSc1ccc(Br)cc1 | -7% | -6% | ? | -13%
CCCCCCn1c(CN2CCN(Cc3ccccc3)CC2)nc2c1c(=O)n(C)c(=O)n2C | ? | ? | 8 | -14%
CC(=O)N(C)C1=C(N2CCOCC2)C(=O)c2ccccc2C1=O | 0.56µM* | 2.1µM* | . | 0.29µM*
COc1ccccc1NC(=O)Cn1c(=O)n(Cc2ccc3c(c2)OCO3)c(=O)c2oc3ccccc3c21 | . | . | 2 | .
CCN1CCN(c2cc3c(cc2F)c(=O)c(S(=O)(=O)c2cc(C)cc(C)c2)cn3CC)CC1 | . | . | -2 | .
FC(F)(F)c1cc(-c2ccccc2)nc2cc(-c3ccccc3)nn12 | . | . | 12 | .
Cc1ccc(S(=O)(=O)Nc2nccs2)cc1[N+](=O)[O-] | 14% | -13% | -24 | ?
COc1ccc(C(=O)c2nccc3cc(OC)c(OC)cc23)cc1OC | ? | 1.2µM* | . | 0.74µM*
O=C(Nc1ccc(N2CCCC2)cc1)c1cccc(Cl)c1Cl | ? | 33% | -80* | ?
CCOc1ccc(CCNC(=O)C2CCCN(S(=O)(=O)c3c(C)n[nH]c3C)C2)cc1OCC (stereo unspecified) | ? | 8.3µM* | 45 | 4%
COc1ccc(-c2c[n+]3c(n2-c2ccc(C)cc2)CCCCC3)cc1 | ? | 0.93µM* | -97* | 0.29µM*
Cc1cccc(NCc2nnc3n2CCCCC3)c1C | . | . | 16 | .
O=C(CCCCCn1c(=S)[nH]c2ccc(N3CCOCC3)cc2c1=O)NCc1ccc(Cl)cc1 | -19% | 8.3µM* | -75* | 67%
CCN(Cc1ccncc1)Cc1cn[nH]c1-c1cc(OC)c(OC)c(OC)c1 | 6% | ? | 34 | 9.3µM*
Cc1cc2n(n1)CCC(=O)N2Cc1ccc(C(=O)Nc2ccc(Br)c(C)c2)cc1 | . | . | -5 | .
CCc1cccc(NC(=O)Cn2c(=O)n(Cc3ccccc3)c(=O)c3c2c2cc(OC)ccc2n3C)c1 | . | . | 27 | .
O=C(Nc1ccc(Cl)cc1)c1ccc2c(c1)N(Cc1ccccc1)CCS2 | . | . | -2 | .
CCN(CC)CCNC(=O)c1ccc(NC(=O)c2cccc(S(=O)(=O)N3CCCCCC3)c2)cc1 | ? | . | 29 | .
CC(=O)Nc1ccc(S(=O)(=O)N2CCC3(CC2)OCCO3)cc1 | -2% | 20% | -37 | 9.3µM*
Cc1ccc(CNc2oc(-c3ccco3)nc2S(=O)(=O)c2ccccc2)cc1 | ? | 10µM* | -31 | ?
COc1ccc(-n2nnc(-c3nc(-c4ccc5c(c4)OCO5)no3)c2C)cc1Cl | . | . | -20 | .
COc1cccc(CNn2c(-c3cccc(C)c3)nc3ccccc3c2=O)c1 | ? | . | -73* | 9.3µM*
O=C(CSCc1ccccc1)Nc1ccccc1C(=O)Nc1ccc(C(=O)O)cc1 | ? | -3% | 52 | 12%
CCOc1cccc2sc(N3CCN(C(=O)c4ccc5c(c4)CCCC5)CC3)nc12 | . | . | 34 | .
SMILES | HCV inhibitor | Pf growth 48h | HCMV inh | Pf growth 96h
COC(=O)c1nnn(-c2cccc(C)c2)c1N | . | . | 2 | .
Cc1cc(F)ccc1NC(=O)c1cnccn1 | 22% | ? | -34 | 236%
COc1ccc(C)cc1NC(=O)c1nnn(Cc2cc(C)ccc2C)c1N | ? | . | -22 | 5.2µM*
Cc1c(C)n(Cc2ccc(F)cc2)c2ccc(C(=O)N3CCN(c4ccc(Cl)cc4)CC3)cc12 | . | . | 0 | .
CCOC(=O)N1CCC2(CC1)C(C#N)=C(N)OC1=C2C(=O)CC(C)C1 (stereo unspecified) | 3% | -11% | 3 | 6.6µM*
Cc1cccc(S(=O)Cc2ccc(C(=O)NC3CCCCCC3)o2)c1 (stereo unspecified) | . | . | 11 | .
CCC(C)n1c(SCc2ccccc2)nc2ccsc2c1=O (stereo unspecified) | ? | ? | ? | 4.1µM*
Cc1ccc(-c2nnc(N3CCN(C(=O)COc4cccc(C)c4)CC3)c3ccccc23)cc1 | ? | 8.3µM* | -34 | 13µM*
CCCCn1c(N)c(N(CCOC)C(=O)CCS(=O)(=O)c2ccc(C)cc2)c(=O)[nH]c1=O | . | . | 2 | .
CC1CCc2nn(CC(=O)NCc3ccc(F)cc3)cc2C1 (stereo unspecified) | -3% | -2% | -2 | 9.3µM*
COC(=O)c1cc(S(=O)(=O)N2CCN(c3ccc(F)cc3)CC2)cn1C | -16% | 29% | -32 | 9.3µM*
N#C/C(N=Nc1ccccc1O)=N\Nc1ccccc1O | 11µM* | ? | -99* | ?
CCCCCCCNC(=O)C1(CC2CC(c3cccc(Br)c3)=NO2)CCN(C(=O)Cc2ccc(F)cc2)CC1 (stereo unspecified) | -19% | 7.4µM* | . | 10µM*
O=C(c1ccccc1)c1cc([N+](=O)[O-])ccc1N1CCCC1 | ? | -1% | -61* | -25%
COc1ccc(NC(=O)COc2ccc(-c3nn(C)c(=O)c4ccccc34)cc2)cc1 | -23% | -5% | 3 | -27%
CCOc1ccc(C(C(=O)NC2CCCCC2)N(C(=O)c2ccccn2)c2cccnc2)cc1 (stereo unspecified) | 8% | 10µM* | -15 | 15µM*
COc1ccc(SC[C@H](C)CN2CC[C@H](NC(=O)OCc3ccccc3)CCC2=O)cc1 | ? | . | -13 | .
COc1ccc(Br)cc1-c1nc(CCl)cs1 | 10µM* | -8% | ? | 20%
COc1cc(OC)c(NC(=O)CC(c2cccs2)N2Cc3ccccc3C2=O)cc1Cl (stereo unspecified) | . | . | -36 | .
CCCc1nnc(NC(=O)c2nc(SCC)ncc2Cl)s1 | . | . | -3 | .
COCCn1c(=N)c(C(=O)NCc2ccco2)cc2c(=O)n3ccccc3nc21 | -29% | 11% | 12 | .
COC(=O)c1ccc2c(=O)[nH]c(CN3c4ccccc4CC3C)nc2c1 (stereo unspecified) | ? | ? | 6 | 3.3µM*
COc1ccc(CCNC(=O)Nc2cccc([N+](=O)[O-])c2)cc1 | 4% | 17% | -39 | 13µM*
O=C(Cn1cc(S(=O)(=O)c2ccccc2)c(=O)c2cc3c(cc21)OCO3)Nc1ccccc1 | . | . | -12 | .
CCCCc1c(-c2ccc(OC)cc2)ncn1CCc1ccccc1OC | . | . | -85* | .
SMILES | HCV inhibitor | Pf growth 48h | HCMV inh | Pf growth 96h
CCC(C)NC(=O)CCn1c(-c2ccccc2)cc(C(C)=O)c1C (stereo unspecified) | 5% | 7% | 33 | ?
CCOc1ccc(-n2c(SCC(=O)c3ccccc3)nc3c([nH]c4ccccc43)c2=O)cc1 | . | . | 21 | .
CC(C)=CCc1c(O)ccc2c1OC(c1ccc(O)c(O)c1)CC2=O (stereo unspecified) | ? | 4% | -6 | ?
COc1ccccc1CC(=O)Nc1cccc(C(=O)Nc2nccs2)c1 | ? | ? | -13 | ?
COc1ccc(NC(=O)CNc2cc(C)ccc2C)cc1S(=O)(=O)N1CCOCC1 | -17% | ? | 6 | 15µM*
CCC(C)(C)NC(=O)C(c1ccncc1)N(C(=O)c1sc(C)nc1C)c1ccc(C)cc1 (stereo unspecified) | 7% | 9.3µM* | -36 | 20%
O=C(NNC1=Nc2ccccc2SC1)c1ccccc1F | 14µM* | ? | -86* | ?
COc1ccc(/C=C/c2nc3ccccc3n2Cc2ccccc2OC)cc1 | ? | ? | -98* | ?
COc1ccc(CN2C(=O)CSCC2(C)C(=O)NCc2ccccc2)cc1 (stereo unspecified) | . | . | -4 | .

High-throughput results deposited in PubChem by National Center for Advancing Translational Sciences (NCATS).
